Laboratory results published in PubChem BioAssay (NCATS).
Records with an inconclusive call do not appear. Entries that show only a call come without a potency. Active and inactive are the calls of the source. Unless noted, the call rests on the fitted dose curve; in most records, active means well fitted curve in the direction sought with a large enough effect; inconclusive means small, poorly fitted or top-dose-only effect, or another doubt; inactive means no such curve, though single readings can be large; an effect the other way counts as inactive or inconclusive.

Columns and labels:
[1] = biological target: ATP-dependent 6-phosphofructokinase (Trypanosoma brucei brucei) (UniProt O15648); test: qHTS Assay to Find Inhibitors of T. brucei phosphofructokinase: hit validation (AID 492961);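 further: luminescence reports ADP formed as PFK phosphorylates fructose-6-phosphate with ATP; series mostly up to about 51 µM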
ATP-dependent 6-phosphofructokinase (Trypanosoma brucei brucei), sequence (O15648 whole entry, looked up): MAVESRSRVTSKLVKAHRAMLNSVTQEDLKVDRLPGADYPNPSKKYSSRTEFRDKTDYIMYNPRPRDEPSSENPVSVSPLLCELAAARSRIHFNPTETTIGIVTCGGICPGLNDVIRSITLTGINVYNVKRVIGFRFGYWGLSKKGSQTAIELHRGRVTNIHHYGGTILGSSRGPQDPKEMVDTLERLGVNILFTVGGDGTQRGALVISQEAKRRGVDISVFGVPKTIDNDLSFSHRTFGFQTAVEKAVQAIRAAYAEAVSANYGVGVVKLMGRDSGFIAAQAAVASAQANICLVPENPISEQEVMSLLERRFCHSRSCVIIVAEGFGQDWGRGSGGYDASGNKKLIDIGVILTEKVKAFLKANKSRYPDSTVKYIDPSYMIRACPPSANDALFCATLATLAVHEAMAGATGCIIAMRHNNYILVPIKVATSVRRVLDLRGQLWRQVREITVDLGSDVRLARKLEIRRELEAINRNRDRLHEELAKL
Outline: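 Percent activity derived from corrected luminescence, normalized between 0x and 1x enzyme controls, then fitted to concentration-response curves. Conditions: 1.25 nM PFK, 0.1 mM ATP, 0.5 mM F6P, 45 min RT.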

[2] = biological target: Methanococcus maripaludis chaperonin (MmCpn) (UniProt Q6LX38); test: High-Throughput Screening for Modulators of Cytosolic Chaperonin Activity: MmCpn Primary Screen (AID 488978);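 further: 50 nM MmCpn enzyme hydrolysing 30 µM ATP at 37 °C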
Methanococcus maripaludis chaperonin (MmCpn), sequence (Q6LX38 1-543): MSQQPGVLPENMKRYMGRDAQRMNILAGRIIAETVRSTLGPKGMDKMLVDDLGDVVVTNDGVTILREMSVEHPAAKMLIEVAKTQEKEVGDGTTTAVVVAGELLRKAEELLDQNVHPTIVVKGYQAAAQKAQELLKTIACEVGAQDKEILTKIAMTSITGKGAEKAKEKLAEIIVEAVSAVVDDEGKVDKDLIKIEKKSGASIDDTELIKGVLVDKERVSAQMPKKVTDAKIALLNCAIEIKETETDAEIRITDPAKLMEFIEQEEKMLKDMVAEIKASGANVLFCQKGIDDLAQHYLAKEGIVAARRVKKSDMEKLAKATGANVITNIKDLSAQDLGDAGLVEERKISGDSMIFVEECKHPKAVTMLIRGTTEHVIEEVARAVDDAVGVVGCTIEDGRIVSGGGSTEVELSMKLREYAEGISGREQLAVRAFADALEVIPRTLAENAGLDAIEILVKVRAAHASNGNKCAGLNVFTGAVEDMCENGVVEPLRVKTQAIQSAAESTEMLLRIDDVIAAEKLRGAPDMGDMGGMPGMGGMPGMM
Outline: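 MmCpn at 50 nM final was preincubated 5 min at RT with compound. ATP was then added at 30 uM final for 10 min at 37 C. ADP formed was detected by Transcreener HTRF (665/590 nm).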

[3] = biological target: Transient receptor potential cation channel subfamily V member 1 (Homo sapiens) (UniProt Q8NER1); test: HTS Assay for Compounds that Act as Enhancers of the Vanilloid Receptor 1 (AID 488979)
Outline: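 TRPV1-expressing cells loaded with Fluo-8 calcium dye; compounds added and calcium influx read kinetically for 3 min (agonist phase), then capsaicin at EC20 added and read 2 min more for enhancement. Fluorescence ex 480/em 520 nm.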

[4] = biological target: Thyrotropin receptor (Homo sapiens) (UniProt P16473); test: qHTS Assay for Antagonists of the Thyroid Stimulating Hormone Receptor (AID 488980); further: series mostly up to about 58 µM
Thyrotropin receptor (Homo sapiens), sequence (P16473 whole entry, looked up): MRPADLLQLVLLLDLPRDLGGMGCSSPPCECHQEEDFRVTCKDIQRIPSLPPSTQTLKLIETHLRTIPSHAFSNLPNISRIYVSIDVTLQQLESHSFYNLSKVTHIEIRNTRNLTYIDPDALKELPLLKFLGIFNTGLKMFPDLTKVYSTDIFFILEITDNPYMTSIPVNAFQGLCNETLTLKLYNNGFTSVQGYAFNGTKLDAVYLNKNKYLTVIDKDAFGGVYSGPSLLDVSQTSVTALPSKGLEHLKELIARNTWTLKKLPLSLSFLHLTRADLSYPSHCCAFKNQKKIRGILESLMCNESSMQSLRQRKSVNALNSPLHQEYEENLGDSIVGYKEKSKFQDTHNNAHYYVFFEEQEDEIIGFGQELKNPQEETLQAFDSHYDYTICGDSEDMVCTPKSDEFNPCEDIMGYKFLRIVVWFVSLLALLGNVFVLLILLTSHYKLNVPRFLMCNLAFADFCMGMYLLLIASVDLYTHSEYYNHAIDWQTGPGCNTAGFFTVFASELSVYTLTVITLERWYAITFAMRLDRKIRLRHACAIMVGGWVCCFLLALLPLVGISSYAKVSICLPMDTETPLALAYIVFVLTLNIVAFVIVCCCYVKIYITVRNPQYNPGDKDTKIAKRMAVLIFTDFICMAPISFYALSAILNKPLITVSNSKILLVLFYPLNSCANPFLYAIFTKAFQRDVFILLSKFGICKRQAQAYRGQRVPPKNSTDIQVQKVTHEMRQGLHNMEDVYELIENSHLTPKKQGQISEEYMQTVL
Outline: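 TSHR-transfected HEK293 cells (2000/well) in HEPES-buffered HBSS with 70 uM RO 20-1724 were stimulated with 4 nM TSH (EC80, final) in the presence of compound. cAMP was measured by HTRF competition after lysis and 30 min at RT.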

[5] = biological target: D(1A) dopamine receptor (Homo sapiens) (UniProt P21728); test: HTS Assay for Allosteric Agonists of the Human D1 Dopamine Receptor: Primary Screen for Agonists (AID 488981)
D(1A) dopamine receptor (Homo sapiens), sequence (P21728 whole entry, looked up): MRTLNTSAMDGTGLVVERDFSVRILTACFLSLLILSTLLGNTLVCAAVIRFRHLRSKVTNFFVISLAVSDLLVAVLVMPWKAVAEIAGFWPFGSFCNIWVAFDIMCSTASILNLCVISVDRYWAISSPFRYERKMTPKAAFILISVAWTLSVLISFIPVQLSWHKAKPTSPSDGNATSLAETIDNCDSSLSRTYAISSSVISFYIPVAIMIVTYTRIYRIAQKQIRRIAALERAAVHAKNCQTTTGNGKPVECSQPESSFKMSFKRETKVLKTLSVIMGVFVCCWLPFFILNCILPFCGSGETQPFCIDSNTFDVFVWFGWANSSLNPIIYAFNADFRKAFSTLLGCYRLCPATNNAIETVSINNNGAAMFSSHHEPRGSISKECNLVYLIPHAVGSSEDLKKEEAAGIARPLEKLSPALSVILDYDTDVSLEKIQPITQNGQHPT
Outline: (§1)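 Tetracycline-induced HEK293 T-REx cells force-coupled to calcium signalling were incubated overnight at 30 C and dye-loaded at room temperature. Calcium flux over 180 s after compound addition flagged agonists; a further 180 s read after EC20 dopamine flagged potentiators.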

[6] = biological target: D(1A) dopamine receptor (Homo sapiens) (UniProt P21728); test: HTS Assay for Allosteric Agonists of the Human D1 Dopamine Receptor: Primary Screen for Potentiators (AID 488982)
Outline: as §1

[7] = Validation screen for small molecules that induce genotoxicity in human embryonic kidney (HEK293T) cells expressing luciferase-tagged ELG1 (AID 493106)
Outline: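 HEK293T cells expressing luciferase-tagged ELG1 were exposed to compound or DMSO vehicle for 16 hr at 37 °C, 5% CO2. Genotoxic stress raises ELG1 levels, so increased luciferase signal after ONE-Glo addition and 30 min at room temperature marks hits.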

[8] = biological target: ATPase family AAA domain-containing protein 5 (Homo sapiens) (UniProt Q96QE3); test: Validation screen for small molecules that inhibit ELG1-dependent DNA repair in human embryonic kidney (HEK293T) cells expressing luciferase-tagged ELG1 (AID 493107);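 further: cells co-treated with the DNA-damaging agent 5-fluorouridine alongside compound; series mostly up to about 46 µM; inhibitors lower the ELG1-luciferase luminescence signal; nearly all actives have a fitted effect of over 70% in size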
ATPase family AAA domain-containing protein 5 (Homo sapiens), sequence (Q96QE3 whole entry, looked up, the tested form may be a part): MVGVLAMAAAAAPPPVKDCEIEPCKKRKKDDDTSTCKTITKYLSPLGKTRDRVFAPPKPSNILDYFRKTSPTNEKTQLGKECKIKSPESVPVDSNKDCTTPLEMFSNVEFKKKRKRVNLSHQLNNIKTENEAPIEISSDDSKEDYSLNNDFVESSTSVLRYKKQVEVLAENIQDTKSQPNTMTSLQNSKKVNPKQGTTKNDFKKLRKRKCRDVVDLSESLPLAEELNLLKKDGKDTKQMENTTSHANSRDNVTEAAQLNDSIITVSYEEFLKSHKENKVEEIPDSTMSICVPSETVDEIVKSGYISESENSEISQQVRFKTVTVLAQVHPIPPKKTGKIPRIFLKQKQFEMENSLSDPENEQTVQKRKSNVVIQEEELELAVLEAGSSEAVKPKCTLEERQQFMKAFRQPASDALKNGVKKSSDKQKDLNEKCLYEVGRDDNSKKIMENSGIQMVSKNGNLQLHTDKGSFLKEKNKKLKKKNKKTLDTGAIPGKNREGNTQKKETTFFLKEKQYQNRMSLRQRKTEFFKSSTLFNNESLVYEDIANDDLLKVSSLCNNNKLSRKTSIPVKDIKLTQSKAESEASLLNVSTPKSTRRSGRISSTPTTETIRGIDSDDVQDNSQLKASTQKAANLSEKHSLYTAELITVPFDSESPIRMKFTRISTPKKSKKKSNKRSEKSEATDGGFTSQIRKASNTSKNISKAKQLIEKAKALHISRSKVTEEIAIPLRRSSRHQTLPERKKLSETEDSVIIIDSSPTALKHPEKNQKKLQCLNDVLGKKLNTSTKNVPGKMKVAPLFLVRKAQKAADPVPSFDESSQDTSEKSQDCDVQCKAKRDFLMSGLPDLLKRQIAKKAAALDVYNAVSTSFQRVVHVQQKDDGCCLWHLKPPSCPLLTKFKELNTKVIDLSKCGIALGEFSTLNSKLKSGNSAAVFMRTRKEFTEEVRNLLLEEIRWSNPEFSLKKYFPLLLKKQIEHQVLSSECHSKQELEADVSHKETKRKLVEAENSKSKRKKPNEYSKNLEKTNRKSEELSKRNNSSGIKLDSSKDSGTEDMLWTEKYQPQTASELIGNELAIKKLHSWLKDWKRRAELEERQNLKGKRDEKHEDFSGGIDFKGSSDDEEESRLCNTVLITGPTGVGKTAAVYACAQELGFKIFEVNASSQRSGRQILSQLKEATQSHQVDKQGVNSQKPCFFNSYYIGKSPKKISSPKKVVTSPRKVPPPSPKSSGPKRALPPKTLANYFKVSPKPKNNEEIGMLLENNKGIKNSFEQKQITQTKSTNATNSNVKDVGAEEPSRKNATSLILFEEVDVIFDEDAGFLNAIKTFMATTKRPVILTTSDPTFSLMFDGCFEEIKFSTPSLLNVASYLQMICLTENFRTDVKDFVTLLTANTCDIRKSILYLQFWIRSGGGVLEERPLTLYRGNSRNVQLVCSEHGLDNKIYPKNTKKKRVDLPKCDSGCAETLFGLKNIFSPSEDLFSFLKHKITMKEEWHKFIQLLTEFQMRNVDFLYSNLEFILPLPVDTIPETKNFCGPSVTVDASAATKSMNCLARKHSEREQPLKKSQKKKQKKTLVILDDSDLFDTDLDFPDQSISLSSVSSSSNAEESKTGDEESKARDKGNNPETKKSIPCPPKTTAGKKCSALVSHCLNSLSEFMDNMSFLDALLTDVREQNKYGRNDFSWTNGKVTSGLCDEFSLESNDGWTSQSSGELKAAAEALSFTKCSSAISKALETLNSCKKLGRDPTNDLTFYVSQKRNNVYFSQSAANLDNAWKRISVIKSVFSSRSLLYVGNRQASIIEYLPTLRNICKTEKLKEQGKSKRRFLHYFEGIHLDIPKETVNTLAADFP
Outline: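 HEK293T cells expressing luciferase-tagged ELG1 were co-treated with 5-fluorouridine and compound or DMSO for 16 hr at 37 °C, 5% CO2. Luciferase activity was then read with ONE-Glo after 30 min at room temperature; suppressed signal indicates blocked ELG1 function.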

[9] = biological target: Thyrotropin-releasing hormone receptor (Homo sapiens) (UniProt P34981); test: qHTS for Small Molecule Agonists and Allosteric Enhancers of Human TRH Receptor: Validation Screen for Agonists (AID 493127;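 active means calcium activation more than 3 SD above the typical response in the agonist read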;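 further: intracellular calcium rise by fluo-8 fluorescence before TRH EC20 addition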); conditions: TRH receptor agonist cell assay; at 2 µM; stronger effect = higher value
Outline: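 TRHR-expressing cells were plated overnight in serum-containing medium, then loaded with fluo-8 calcium dye at room temperature for 30 min–1.5 h. After a 10 s baseline, compound was pin-transferred and calcium fluorescence (ex 480/em 530) read kinetically for agonist response.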

[10] = Nrf2 qHTS screen for inhibitors: Validation (AID 493153; active means well fitted inhibition curve with a large enough effect in the main read-out, with a control signal flat, not every such curve was filed as active); conditions: viability change: measured here: cytotoxicity max response
Outline: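 A549 cells carrying an ARE-driven firefly luciferase reporter, in 5% FBS OPTI-MEM, were treated with compounds in concentration-response for 18-24 h at 37°C. Viability was read by CellTiter-Fluor fluorescence, then Nrf2 activity by luciferase luminescence.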

[11] = qHTS for Inhibitors of Cell Surface uPA Generation: Validation Assay (AID 493164);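 further: RAW 264.7 macrophage cells exposed to compound for 18 h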
Outline: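 RAW 264.7, 4000 cells/well, o/n plating; cpd 7-pt 1:5 dilution 2.45 nM–38.3 uM final; 18 h, 37 C/5% CO2; ATP-Lite, 5 s luminescence exposure.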

[12] = biological target: Galactokinase (Homo sapiens) (UniProt P51570); test: qHTS Validation Assay for Inhibitors of Human Galactokinase (GALK) (AID 493189)
Outline: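 GALK (5 nM) with 35 uM ATP and 100 uM galactose in HEPES pH 8.0 with MgCl2, NaCl, DTT and BSA. Reaction ran 1 h at room temperature. Residual ATP read by Kinase-Glo Plus luminescence.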

[13] = Validation screen for small molecules that induce DNA re-replication in SW480 colon adenocarcinoma cells (AID 504364)
Outline: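 SW480 cells seeded at 250 per well were exposed to compound or DMSO for 48 hr at 37 C, 5% CO2, then stained with Hoechst for 40 min. DNA content per nucleus was imaged (405 nm ex, 500-530 nm em).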

[14] = biological target: Peptidyl-prolyl cis-trans isomerase NIMA-interacting 1 (Homo sapiens) (UniProt Q13526); test: qHTS Validation Assay to Find Inhibitors of Pin1 (AID 504536; active means well fitted inhibition curve with a large enough effect in the polarisation, with a control signal flat, not every such curve was filed as active; the % refers to the polarisation)
Peptidyl-prolyl cis-trans isomerase NIMA-interacting 1 (Homo sapiens), sequence (Q13526 whole entry, looked up): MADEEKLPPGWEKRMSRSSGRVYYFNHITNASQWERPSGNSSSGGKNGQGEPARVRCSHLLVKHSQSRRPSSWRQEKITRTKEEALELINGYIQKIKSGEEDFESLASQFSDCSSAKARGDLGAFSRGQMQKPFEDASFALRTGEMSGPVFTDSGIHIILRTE
Outline: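 Fluorescence polarization competition: compounds (titration) displace HiFluor-488-labeled Pin1-1b peptide from Pin1 (0.3 uM final) in pH 7.5 HEPES buffer with DTT, 10 min at room temperature; %Activity normalized to no-enzyme wells, curves fitted.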

[15] = biological target: Ubiquitin carboxyl-terminal hydrolase 1 (Homo sapiens) (UniProt O94782); test: Inhibitors of USP1/UAF1: Pilot qHTS (AID 504865);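 further: rhodamine fluorescence freed from ubiquitin-rhodamine substrate followed over time; top concentration of the series differs between compounds; nearly all actives have a fitted effect of over 35% in size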
Ubiquitin carboxyl-terminal hydrolase 1 (Homo sapiens), sequence (O94782 whole entry, looked up): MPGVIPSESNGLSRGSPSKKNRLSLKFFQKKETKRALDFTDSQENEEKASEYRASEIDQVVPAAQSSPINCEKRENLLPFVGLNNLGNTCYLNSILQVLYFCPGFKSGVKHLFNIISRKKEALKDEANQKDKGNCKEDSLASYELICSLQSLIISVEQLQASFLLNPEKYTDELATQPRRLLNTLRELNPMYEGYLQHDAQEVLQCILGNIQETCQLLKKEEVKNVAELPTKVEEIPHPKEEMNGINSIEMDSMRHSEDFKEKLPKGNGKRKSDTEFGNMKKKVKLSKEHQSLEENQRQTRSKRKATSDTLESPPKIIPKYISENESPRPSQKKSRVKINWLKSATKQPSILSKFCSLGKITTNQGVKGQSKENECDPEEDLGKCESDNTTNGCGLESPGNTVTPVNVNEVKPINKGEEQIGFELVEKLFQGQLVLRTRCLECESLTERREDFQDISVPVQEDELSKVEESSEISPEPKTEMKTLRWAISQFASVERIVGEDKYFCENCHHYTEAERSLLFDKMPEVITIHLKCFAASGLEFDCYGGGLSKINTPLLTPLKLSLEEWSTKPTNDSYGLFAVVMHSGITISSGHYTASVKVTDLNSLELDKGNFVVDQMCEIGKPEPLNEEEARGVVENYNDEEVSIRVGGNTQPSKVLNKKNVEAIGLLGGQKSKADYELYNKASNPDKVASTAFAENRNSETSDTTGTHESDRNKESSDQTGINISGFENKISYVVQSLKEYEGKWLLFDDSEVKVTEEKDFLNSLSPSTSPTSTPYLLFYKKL
Outline: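 USP1/UAF1 complex at 1 nM preincubated 15 min at room temperature with compound, then Ub-Rho substrate added at 150 nM final. Fluorescence (480/540 nm) read kinetically in 50 mM HEPES pH 7.8, 0.5 mM EDTA, 1 mM TCEP, 0.1 mg/ml BSA, 0.01% Tween-20.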

[16] = qHTS for Inhibitors of ATXN expression: Validation (AID 588378); further: series mostly up to about 57 µM; nearly all actives have a fitted effect of over 75% in size
Outline: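 HEK293 cells carrying ATXN2-firefly luciferase reporter, treated with compound 24 h at 37 °C. Viability read first by CellTiter-Fluor (405/525 nm), then reporter expression by Bright-Glo luminescence; controls were a known ATXN2 expression inhibitor and a luciferase inhibitor.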

## CC(C)(C)CC(C)(C)c1ccc(O)c(Cc2ccc(Cl)cc2Cl)c1
[1]
  outcome: inactive

## COC(=O)[C@H]1[C@H]2C[C@H]3c4[nH]c5ccccc5c4CCN3C[C@H]2CC[C@@H]1O
[2]
  outcome: inactive
[3]
  outcome: inactive
[4]
  outcome: inactive
[5]
  Potency: inactive
[6]
  outcome: inactive
[7]
  outcome: inactive
[8]
  Potency: inactive
[9]
  activation: 1.44% (inactive)
[10]
  outcome: inactive
  viability change: -3.55%
[11]
  outcome: inactive
[12]
  outcome: inactive
[13]
  outcome: inactive
[14]
  outcome: inactive
[15]
  Potency: inactive
[16]
  Potency: inactive

## C[C@H](O)C(=O)Nc1c(I)c(C(=O)NC(CO)CO)c(I)c(C(=O)NC(CO)CO)c1I
[1]
  outcome: inactive

## CCOC(=O)/C=C(C)/C=C/C=C(C)/C=C/c1c(C)cc(OC)c(C)c1C
[1]
  outcome: inactive

## CCC(NC(C)C)C(O)c1ccc(O)c(O)c1 (configuration not stated)
[2]
  outcome: inactive
[3]
  outcome: inactive
[4]
  outcome: inactive
[5]
  Potency: inactive
[6]
  outcome: inactive
[7]
  outcome: inactive
[8]
  Potency: inactive
[9]
  activation: 0.625% (inactive)
[10]
  outcome: inactive
  viability change: -19.1%
[11]
  outcome: inactive
[12]
  outcome: inactive
[13]
  outcome: inactive
[14]
  outcome: inactive
[15]
  Potency: inactive

## CCN1CCC[C@H]1CNC(=O)c1c(OC)ccc(Br)c1OC
[1]
  outcome: inactive
[15]
  Potency: inactive

## COc1ccc(CN2CCN(C(c3ccc(F)cc3)c3ccc(F)cc3)CC2)c(OC)c1OC
[1]
  outcome: inactive
[15]
  Potency: inactive

## CC1=C(C(=O)OC(C)C)C(c2cccc([N+](=O)[O-])c2)C(C(=O)OC2CN(C(c3ccccc3)c3ccccc3)C2)=C(N)N1 (configuration not stated)
[1]
  outcome: inactive

## Cc1c(C)n(Cc2ccccc2)c2ccc(C(=O)OCCN(C)C)cc12
[1]
  outcome: inactive

## C[C@]12CCC(=O)C=C1CC[C@H]1[C@@H]3CC[C@](O)(C(=O)CO)[C@@]3(C)C[C@H](O)[C@@]12F
[1]
  outcome: inactive
[15]
  Potency: inactive

## CCOC(=O)n1ccn(C)c1=S
[1]
  outcome: inactive

## CCOc1ccc(Cc2nccc3cc(OCC)c(OCC)cc23)cc1OCC
[1]
  outcome: inactive

## CC/C(=C(/CC)c1ccc(O)cc1)c1ccc(O)cc1
[1]
  outcome: inactive

## CCCCOc1ccc(OCCCN2CCOCC2)cc1
[1]
  outcome: inactive

## COc1c(C)c2c(c(O)c1C/C=C(\C)CCC(=O)O)C(=O)OC2
[1]
  outcome: inactive
[15]
  Potency: inactive

## CN1CCN(CCCN2c3ccccc3Sc3ccc(S(=O)(=O)N(C)C)cc32)CC1
[1]
  outcome: inactive
[15]
  Potency: inactive

## CC(=O)OCC(=O)[C@@]1(OC(C)=O)[C@@H](C)C[C@H]2[C@@H]3C[C@H](F)C4=CC(=O)C=C[C@]4(C)[C@@]3(F)[C@@H](O)C[C@@]21C
[1]
  outcome: inactive
[15]
  Potency: inactive

## CC(=O)N/N=C/c1ccc([N+](=O)[O-])o1
[1]
  outcome: inactive
[15]
  Potency: inactive

## CCC(=O)c1c(O)cc(O)cc1O
[1]
  outcome: inactive
[15]
  Potency: inactive

## CC[N+](CC)(CCNC(=O)C(=O)NCC[N+](CC)(CC)Cc1ccccc1Cl)Cc1ccccc1Cl
[1]
  outcome: inactive
[15]
  Potency: inactive

## CN(C)CC/C=C1\c2ccccc2Sc2ccc(Cl)cc21
[1]
  outcome: inactive

## CCN(CC)CCNC(=O)COc1ccc(Cl)cc1
[1]
  outcome: inactive
[15]
  Potency: inactive

## COc1ccc(/C=C/C(=O)c2ccc(OC)cc2OC)cc1
[1]
  outcome: inactive
[15]
  Potency: inactive

## CCN(CCCc1ccccc1)CCCc1ccccc1
[1]
  outcome: inactive
[15]
  Potency: inactive

## O=C(CCCN1CCC(O)(c2ccc(Br)cc2)CC1)c1ccc(F)cc1
[1]
  outcome: inactive
[15]
  Potency: inactive
